The panel holds about 83,000 compounds, 20% with a hit somewhere; the sample as a whole holds those more often.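 Note: values are percent growth. 100 is the growth of untreated cells, values between 100 and 0 indicate rising inhibition; between -100 and 0 indicates cell death.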 Values without a mark were called inactive. Active and inactive are the calls of the source. The calls were made as follows: active = growth percent below 10; inactive = the rest.
The compounds below were run on HL-60(TB) leukemia (assay: NCI-60 one-dose screen, 48 h (100 = growth as untreated, 0 = no growth, -100 = all killed)). Details: 10 µM unless noted.

Structure (SMILES) | growth
O=C(O)Cc1cc(=O)[nH]n(-c2ccccc2)c1=O | 95.3%
CCCCNC(=O)NS(=O)(=O)c1ccc(N2N=C(c3ccc(C)cc3C)CC2c2ccc(N(C)C)cc2)cc1 (centres undefined) | 14.4%
O=C(O)c1cccc([N+](=O)[O-])c1O | 78.2%
Fc1[nH]nc2ccc([C@@H]3Nc4ccc5[nH]ncc5c4[C@H]4C5CCC(C5)[C@@H]34)cc12 (some centres undefined) | 14.4%
COc1cc2c(=O)n(CCN)c3c4cc5c(cc4ccc3c2cc1OC)OCO5 | -64.9% (active)
c1ccc([I+]c2ccccc2)cc1 | 52%
CCOC(=O)C(=Cc1ccc(-c2ccccc2)cc1)C(=O)OCC | -10.6% (active)
CCOC(=O)Oc1c(OC)cc(C(=O)c2ccc(OC)c(OC(=O)CCl)c2OC)cc1OC | -30.9% (active)
O=c1c2cc(F)ccc2sc2c(NCCCNCCO)nc3ccc(F)cc3c12 | 54.6%
CC(=O)Oc1ccc(C(OC(C)=O)OC(C)=O)cc1 | 90.3%
COC(=O)[C@@H](NC(=O)[C@@H](OC)[C@@H]1Cc2cc3cc(OC4CC(OC5CC(O)C(O)C(C)O5)C(O)C(C)O4)c(C)c(O)c3c(O)c2C(=O)[C@H]1OC1CC(OC2CC(OC3CC(C)(O)C(O)C(C)O3)C(O)C(C)O2)C(O)C(C)O1)C(C)C (some centres undefined) | 52.4%
CCOC(=O)NC(C)C | 68%
CCn1cc(C2NC(=O)c3ccccc3N2)c2cccc(C)c21 (centres undefined) | -56.2% (active)
c1ccc(C2NCCNC2c2ccccc2)cc1 (centres undefined) | 103%
